Here are results for 15 molecules from PubChem BioAssay (NCI).

Assay in all cases: NCI-60 one-dose screen, 48 h (100 = growth as untreated, 0 = no growth, -100 = all killed)
Holding throughout (settings): 10 µM unless noted

Assay [1] concerns SR leukemia.
Assay [2] has as its system RPMI-8226 leukemia.
The test system of assay [3] is OVCAR-8 ovarian.
For assay [4], the system named is OVCAR-5 ovarian.
The subject of assay [5] is OVCAR-4 ovarian.
For assay [6], the system named is SK-OV-3 ovarian.
For assay [7], the system named is IGROV1 ovarian.
The subject of assay [8] is OVCAR-3 ovarian.
Assay [9] relates to HS 578T breast.
Assay [10] has as its system NCI/ADR-RES ovarian.

About 83,000 compounds went through this panel and 20% of them were active in at least one assay; those are over-represented in the sample as a whole.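 Testing used 96-well plates and a 48-hour single-concentration exposure. Example: -40 means 40% of the starting cells died.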 Values without a mark were called inactive. The source made the active and inactive calls. How the source made its calls: active means growth percent below 10; inactive means the rest.

Regarding `CNC(=O)c1cccc(Cn2nc(C)c(NC(=O)c3ccc(COc4ccc(C(F)(F)F)cc4C)cc3)c2C)c1`, the growth in [1] was 23.3%; in assay [2], 27.3%; in assay [3], 33.9%; in [4], 100%; in assay [5] it was 29.6%; in [6], 70.9%. Further, the growth in assay [7] was 63.8%; in [8] it was 34%; in [9], 84.9%; in assay [10], 35.4%.
Turning to `COc1ccccc1NC(=O)C1CC(c2ccc(F)cc2)=NO1` (stereo not given), the growth in assay [1] is 101%; in [2], 97.1%; in [3] it was 98.1%; in assay [4], 108%; in assay [5], 102%; in assay [6], 112%. Also, the growth was 105% in assay [7], 110% in assay [8], 94.1% in assay [9] and 95.8% in assay [10].
Take `O=C(Nc1ccccc1C(=O)N/N=C(\c1ccccc1)c1ccccn1)c1ccc(F)cc1`: the growth in assay [1] was 14.4%; in assay [2], 29.1%; in assay [3] it was 17.1%; in assay [4], 41.7%; in [5], -5.03% (active); in [6] it was 2.2% (active). The growth in [7] was 22.8%; in [8] it was 18.1%; in assay [9] it was 59.9%; in assay [10], 9.79% (active).
In the case of `Cc1cc2nc3c4cc(C=O)ccc4n(CCN(C)C)c3nc2cc1C`, the growth in [1] is 3.27% (active); in assay [2], -22.6% (active); in assay [3], 17.6%; in [4], 22.5%; in [5], 23.8%; in assay [6], 26.8%. Moreover, the growth in [7] is 5.83% (active); in [8], 22.7%; in [9], 51.6%; in [10] it was 18.5%.
As for `COc1ccc(-c2nc3sccn3c2/C=C/C(=O)c2ccc3c(c2)OCO3)cc1`, the growth is 41.4% in [1]; 10.5% in assay [2]; 80.9% in assay [3]; 108% in assay [4]; 46.1% in [5]; 170% in [6]. Besides, the growth in assay [7] is 85.1%; in assay [8], 84.8%; in assay [9], 96.9%; in assay [10], 75.7%.
Turning to `O=S(=O)(NCCNc1nccc(-c2c(-c3cccc(O)c3)nc3occn23)n1)c1ccc(Cl)cc1`, the growth in assay [1] was 106%; in [2], 105%; in [3] it was 105%; in assay [4], 143%; in assay [5], 126%; in assay [6] it was 99.8%. In addition, the growth is 95% in assay [7], 113% in assay [8], 108% in assay [9] and 109% in [10].
For `CCOC(=O)[C@@H]1CCCN(S(=O)(=O)c2ccc(S(=O)(=O)N(CC)CC)c(F)c2)C1`, the growth in [1] is 60.1%; in assay [2], 61%; in assay [3] it was 77.8%; in [4], 95.5%; in assay [5], 75.5%; in [6], 82.4%. The growth in assay [7] was 93.5%; in assay [8] it was 88%; in assay [9], 93.5%; in assay [10], 47.2%.
Turning to `COc1ccc(C(=O)c2cc(C)c(OC)c(C)c2)c(OC)c1OC(=O)C(Cl)Cl`, the growth in [1] was 16%; in [2], 23.4%; in assay [3], 10.1%; in assay [4] it was 45.2%; in assay [5], 46.7%; in [6], -2.06% (active). Besides, the growth was 22.3% in assay [7], -4.52% (active) in assay [8], 20.5% in [9] and -3.92% (active) in [10].
As for `COc1ccc(C(=O)c2nc3ccccc3n2CC(=O)c2ccc(F)cc2)cc1`, the growth was 41.8% in assay [1]; 81.8% in assay [2]; 89.5% in assay [3]; 82.5% in [4]; 73.8% in [5]; 116% in assay [6]. The growth in [7] is 86.6%; in assay [8], 84.1%; in assay [9] it was 103%; in assay [10] it was 58.3%.
In the case of `CCN(CC)CC[n+]1cc2cc(OC)c(OC)cc2c2ccc3cc4c(cc3c21)OCO4`, the growth is -11.3% (active) in assay [1]; -32.7% (active) in [2]; -82.8% (active) in assay [3]; 6.85% (active) in assay [4]; 1.21% (active) in assay [5]; -10.7% (active) in assay [6]. Moreover, the growth in assay [7] was -44.1% (active); in assay [8], 13.4%; in [9], -4.12% (active); in assay [10] it was 70.5%.
For the molecule `N/C(=N\C(N)=N\c1nc2ccccc2s1)c1cccc(Cl)c1`, the growth in [1] is 16.6%; in assay [2], 80.8%; in assay [3], 70.8%; in assay [4] it was 111%; in assay [5], 71.5%; in assay [6] it was 98.3%. The growth was 75.9% in assay [7], 99.2% in assay [8], 97% in assay [9] and 77.4% in assay [10].
Take `CC(C)N1C(=O)S/C(=C2/SC(=O)N(C(C)C)C2=O)C1=O`: the growth was 103% in assay [1]; 93.9% in [2]; 104% in assay [3]; 101% in assay [4]; 97.4% in assay [5]; 127% in assay [6]. Further, the growth in assay [7] is 98.9%; in assay [8], 106%; in assay [9], 99.7%; in [10], 103%.
Turning to `COc1cc2nc(-c3ccc(Cl)cc3)cc(OCCCN3CCCC3)c2cc1OC`, the growth is 14.5% in assay [1]; 20.2% in [2]; 56.2% in assay [3]; 52.6% in [4]; 58.2% in assay [5]; 75.5% in assay [6]. Also, the growth in [7] is 34.5%; in assay [8] it was 74.4%; in [9] it was 68.6%; in [10], 47.3%.
As to `COc1cc2c(c(O)c1Br)C(=O)c1c(O)cc(C[C@H](C)O)cc1[C@H]2[C@H]1c2cc(C[C@H](C)O)cc(O)c2C(=O)c2c1cc(OC)c(Br)c2O`, the growth in assay [1] is -5.41% (active); in [2], 9.04% (active); in assay [3] it was 10.4%; in assay [4] it was 0.764% (active); in [5], 11.5%; in assay [6] it was 8.82% (active). Moreover, the growth was 2.65% (active) in [7], -27.4% (active) in assay [8], 9.13% (active) in assay [9] and 56.3% in assay [10].
For `COc1cc(/C=N/NC(=O)c2cnn3c2NC(c2ccccc2)C3)ccc1Oc1ccccc1` (stereo not given), the growth was 18% in assay [1]; 56.1% in [2]; 30.7% in assay [3]; 59.6% in assay [4]; 31.7% in assay [5]; 27.6% in [6]. The growth in assay [7] was 33.8%; in assay [8], -23.4% (active); in assay [9], 37.8%; in [10], 41.3%.
